Rows were chosen to be rich in hits. Some 11% of all compounds tested hit in one or more screens of this group.
AMA1 RON2 block: inhibitors of Plasmodium falciparum AMA1-RON2 interaction; AlphaScreen AMA1-biotinylated RON2 peptide binding; Potency, µM (titrated, usually from 58.2 µM), most hits filed as inhibitors; actives 0.2% (n = 360,000); AID 720542; further: nearly all actives have a fitted effect of over 45% in size
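AMA1 (3D7) with his tag at 25 nM final met compounds first, then biotinylated RON2 peptide at 25 nM; detection used donor plus acceptor beads, 10 µg/mL apiece, read by AlphaScreen after 30 min at room temperature.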
Sm TGR inh: S. mansoni TGR enzyme inhibition. Q962Y6. purified TGR, DTNB reduction, TNB absorbance 405 nm. Potency, µM (doses to about 114 µM), hits mostly inhibitors. actives 3% (n = 360,000). AID 485364; further: nearly all actives have a fitted effect of over 60% in size
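TGR 20 nM + NADPH 100 uM (dispensed conc.), cpd preinc 15 min RT; start with NADPH (500 uM addition) then DTNB (15 mM addition). Kinetic TNB absorbance, 405 nm filter. Four-parameter Hill fit across titration.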
NS1 inh: influenza NS1 inhibition. Potency, µM (top dose mostly 46.1 µM). actives 0.4% (n = 270,000). AID 2326; calls by dose curve; further: actives are rising curves; nearly all actives have a fitted effect of over 50% in size
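OD600 was taken as the measure of yeast growth restored by compound in an NS1-expressing S. cerevisiae strain. Cells had been washed out of glucose medium and diluted 1:100 into galactose -URA medium, pH 6.0.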
Pf growth 48h: P. falciparum growth inhibition at 48 hours (one generation). P. falciparum luciferase growth in erythrocytes, 48 h. Potency, µM (top dose mostly 28.7 µM), actives largely listed as inhibitors. actives 5.9% (n = 310,000). AID 504832
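Here the parasites carry a stable luciferase gene and grow inside erythrocytes in Albumax-based RPMI medium with compound for one erythrocytic cycle. Activity is scored as loss of luminescent signal.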
Pf growth 96h: inhibits malaria parasite growth, 96 h; P. falciparum luciferase reporter growth, 96 h; Potency, µM (titrated, usually from 28.7 µM), most hits filed as inhibitors; actives 6.9% (n = 320,000); AID 504834
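Readout is luminescence from an integrated firefly luciferase in P. falciparum. Red cells, 2% hematocrit and 0.05% parasitemia final, were cultured with compound through two parasite generations (96 hours) at 37 C, 5% CO2.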
A number is an active result; 0 = inactive; ? = inconclusive; - = no result shown; [ ] = dose if it differs, or a comment. Unless noted, the call rests on the fitted dose curve; in most records, active means well fitted curve in the direction sought with a large enough effect; inconclusive means small, poorly fitted or top-dose-only effect, or another doubt; inactive means no such curve, though single readings can be large; an effect the other way counts as inactive or inconclusive.

SMILES	AMA1 RON2 block	Sm TGR inh	NS1 inh	Pf growth 48h	Pf growth 96h
COc1ccc(CC(=O)NCC(=O)N/N=C/c2sccc2C)cc1	0	0	0	0	0
Cc1cc(Cl)ccc1NC(=O)CN1C(=O)CSc2ccc(S(=O)(=O)N(C)C)cc21	-	0	-	-	-
Cc1ccccc1Nc1ccc2nonc2c1[N+](=O)[O-]	0	0	0	0	6.6µM
CCn1c(=O)c(C(=O)NCc2ccc(OC)cc2)c(O)c2ccccc21	0	0	0	0	0
c1coc(Cn2c(SCc3nc4ccccc4[nH]3)nnc2-c2cccs2)c1	0	0	0	0	10µM
CCc1ccccc1NC(=O)c1cccc(NC(=O)/C=C/c2ccco2)c1	0	20µM	0	0	0
O=C(CC12CC3CC(CC(C3)C1)C2)N1CCN(S(=O)(=O)c2cccs2)CC1	0	0	0	?	13µM
Fc1cnc(N2CCOCC2)nc1N1CCOCC1	0	-	0	0	0
COc1ccc(CCN2CN(S(=O)(=O)c3ccccc3)c3nc4ccccc4nc32)cc1	0	0	0	12µM	10µM
Cc1ccc(-c2nnc(SCc3nc4ccccc4[nH]3)n2Cc2ccco2)cc1	0	0	0	?	?
O=C(CCS(=O)(=O)c1ccccc1)Nc1nc2ccc(F)cc2s1	0	?	-	?	?
Cn1c(=O)c(C(=O)NCCc2ccccc2)c(O)c2ccccc21	0	0	0	0	?
COc1cc([C@@H]2c3cc4c(cc3[C@H](O)[C@H]3COC(=O)[C@H]23)OCO4)cc(OC)c1OC	0	0	0	15µM	1.1µM
COc1ccc(-n2c(=O)c3sc4ccccc4c3n(Cc3ccccc3)c2=O)cc1	-	0	-	-	-
CC(C)=CCC/C(C)=C/CC/C(C)=C/COc1ccc2ccc(=O)oc2c1	0	-	-	-	-
COc1ccc(/C=C/C(=O)c2ccc(OC)cc2OC)c(OC)c1	0	0	0	?	3.7µM
Cc1cc(Br)ccc1SCC(=O)OCC(=O)NCc1ccco1	?	25µM	0	0	0
N#CCC(=O)Nc1ccc(C(=O)OCC(=O)NC(=O)NCc2ccco2)cc1	0	-	-	-	-
Cc1occc1-c1nnc(SCC(=O)c2ccc3c(c2)OCCO3)n1CC1CCCO1 (stereo unspecified)	0	50µM	0	0	0
Cc1ccc(S(=O)(=O)c2nc(S(C)(=O)=O)sc2N2CCC(O)CC2)cc1	0	0	0	0	9.3µM
Cc1ccccc1NC(=O)c1cccc(NC(=O)c2ccco2)c1	0	0	0	0	?
CC(C)(C)NC(=O)CSc1nc2ccc(NC(=O)CSc3nnnn3Cc3ccccc3)cc2s1	0	0	0	-	4.7µM
CCCn1c(=O)c(C(=O)NCc2ccccc2)c(O)c2ccccc21	0	0	0	0	0
O=S(=O)(Nc1ccc(Cl)cc1)c1ccc(N2CCOCC2)c(NC(=S)NCCN2CCOCC2)c1	0	0	-	?	0
O=C(CCCN1C(=O)C(c2ccccc2)Oc2cccnc21)Nc1cccc(F)c1 (stereo unspecified)	0	0	0	10µM	?
SMILES	AMA1 RON2 block	Sm TGR inh	NS1 inh	Pf growth 48h	Pf growth 96h
Cc1c2cnn(CC(=O)N3CCC4(CC3)OCCO4)c(=O)c2c(C)n1Cc1cccc(Cl)c1	0	0	0	0	?
Cc1ccc(S(=O)(=O)N2CCCC2c2cccnc2)cc1 (stereo unspecified)	0	0	0	?	0
CC(=O)N1CCN(S(=O)(=O)c2cccc(C(=O)Nc3nc4c(s3)CCCC4)c2)CC1	0	0	0	-	?
Cc1cccc(/C=N/NC(=O)c2c(-c3ccccc3)noc2C)c1O	0	0	0	9.3µM	6.6µM
O=C1CC(c2ccc(F)cc2)CC2=C1C(c1ccc([N+](=O)[O-])o1)Nc1ccccc1N2 (stereo unspecified)	0	16µM	0	?	?
NCCc1cc(O)c(O)cc1O	0.79µM	-	-	0	?
Cc1cc(N2CCC(C)CC2)nc2cccc(O)c12	0	?	0	-	12µM
COc1cccc(Cn2c(SCC(=O)N(C)c3ccccc3)nc3ccccc32)c1	-	0	-	-	-
Cc1cccn2c(=O)c3cc(C(=O)NC4CCCCCC4)sc3nc12	0	35µM	0	?	?
COc1ccc(OC(=O)Cc2cccc3ccccc23)cc1	0	0	0	0	0
O=c1[nH]c(=O)n(C2CCCCCC2)c(O)c1C=NCc1ccc(F)cc1	0	0	0	?	0
CCCSc1ncc(Cl)c(C(=O)N(Cc2ccc(N(C)C)cc2)C2CCS(=O)(=O)C2)n1 (stereo unspecified)	-	0	-	-	-
COc1ccc(/C=C/C(=O)c2ccccc2)c(OC)c1	0	0	-	0	0
CCOC(=O)N1CCN(C(=O)COC(=O)c2ccccc2NCCO)CC1	0	0	-	0	0
NC1=NC(=O)/C(=C/c2cccc(-c3ccc(S(N)(=O)=O)cc3)c2)S1	0	10µM	0	0	0
Cc1cccc(CC(=O)Nc2ccc3nc(N4CCC(C)CC4)cc(C)c3c2)c1	-	0	-	-	-
Cc1occc1-c1nnc(SCCCC(=O)c2ccc(F)cc2)n1C	0	0	0	?	?
CC(=O)Nc1ccc(NC(=O)c2cccc(S(=O)(=O)N(C)C3CCCCC3)c2)cc1	0	0	-	7.38µM	?
CC(C)n1nnnc1SCC(=O)N1CCOCC1	0	0	0	0	13µM
COc1ccccc1/C=N/n1cnnc1	0	0	0	0	-
Cc1ncc(C[n+]2csc(C)c2C)c(N)n1	0	25µM	0	0	0
COC(=O)C1=C(O)/C(=C\c2ccc(O)c(OC)c2)N=C1C	0	50µM	0	0	-
CC(C)(C)c1cc(CNC2CS(=O)(=O)C[C@@H]2O)cc(C(C)(C)C)c1O (stereo partly specified)	0	1.6µM	0	0	0
CCS(=O)(=O)c1nc(S(=O)(=O)c2ccc(Cl)cc2)c(N2CCN(C)CC2)s1	0	0	0	?	0
COc1ccc(CCN2CC(C(=O)OCC(=O)Nc3c(C)nn(-c4ccccc4)c3C)CC2=O)cc1OC (stereo unspecified)	0	0	-	?	0
SMILES	AMA1 RON2 block	Sm TGR inh	NS1 inh	Pf growth 48h	Pf growth 96h
CC(=O)Nc1ccc(NC2CCCCC2NS(=O)(=O)c2ccccc2)cc1 (stereo unspecified)	0	0	0	0	8.28µM
c1ccc(CSc2nnc(-c3ccco3)n2Cc2ccco2)cc1	0	45µM	0	?	?
Cc1occc1-c1nnc(SCC(=O)c2ccccc2)n1CC1CCCO1 (stereo unspecified)	0	28µM	?	?	0
Cc1ccc(/C=C/C(=O)N2CC(C)CC(C)C2)o1 (stereo unspecified)	0	2.8µM	0	0	0
CCOC(=O)C1CCN(c2nc3ccccc3nc2C(C#N)C(=O)OC(C)C)CC1 (stereo unspecified)	0	0	0	?	0
CCC(=O)Nc1cccc(NC(=O)CSc2nnnn2Cc2ccccc2)c1	0	0	?	0	2.1µM
